ST2 inh = IL1RL1 inhibition; Q01638; AlphaLISA ST2-Fc/biotin-IL-33 interaction, 1 h; inhibition, % for hits at 17 µM; 78,000 compounds, 2.3% hits; in the data active means inhibition above about 30%
Target sequence (Q01638 whole entry, looked up): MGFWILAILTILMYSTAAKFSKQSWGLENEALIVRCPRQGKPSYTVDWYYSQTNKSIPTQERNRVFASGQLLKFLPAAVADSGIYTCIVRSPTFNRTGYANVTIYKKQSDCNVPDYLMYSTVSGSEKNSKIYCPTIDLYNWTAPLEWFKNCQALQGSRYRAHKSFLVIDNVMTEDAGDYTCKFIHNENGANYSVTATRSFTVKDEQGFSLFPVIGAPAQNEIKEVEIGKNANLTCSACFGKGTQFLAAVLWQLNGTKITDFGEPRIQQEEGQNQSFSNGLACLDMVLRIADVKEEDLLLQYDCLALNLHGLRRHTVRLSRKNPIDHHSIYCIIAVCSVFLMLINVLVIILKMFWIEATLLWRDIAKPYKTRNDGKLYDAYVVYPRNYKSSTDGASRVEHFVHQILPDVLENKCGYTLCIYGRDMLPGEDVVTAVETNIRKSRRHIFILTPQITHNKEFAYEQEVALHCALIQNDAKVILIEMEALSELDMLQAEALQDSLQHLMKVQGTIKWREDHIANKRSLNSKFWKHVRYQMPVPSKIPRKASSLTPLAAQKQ
* hit, by the source's call; i = inactive; ! = a repeat was not active. This excerpt belongs to a sample that is enriched for hits.

SMILES	ST2 inh
CCCOc1ccc(-c2nc3s/c(=C\c4ccc(OC)c(OC)c4)c(=O)n3n2)cc1	i
C=CCc1cccc2cc(C(=O)Nc3ccc(Br)cc3)c(=O)oc12	i
Cc1c(NC(=O)C(c2ccccc2)c2ccccc2)cccc1[N+](=O)[O-]	44.0%*
COc1ccc2cc3cc(C(=O)Nc4ccc(F)cc4)sc3nc2c1	35.0%*
CCOc1ccc(CN2CCN(Cc3ccc4c(c3)OCO4)CC2)cc1	i
O=C(O)c1cccc(NC2=CC(=NS(=O)(=O)c3cccs3)c3ccccc3C2=O)c1	40.0%*
Nc1cc2c3c(cccc3n1)C(=O)c1ccccc1-2	34.0%*
Cc1noc(C)c1NC(=O)c1cccc(CN(C)Cc2nccn2C)c1	i
CCCC(=O)N1CCC(N2CCN(c3ccnc(SC)n3)CC2)CC1	i
Cc1ccccc1C1=N/C(=C\c2cccc(F)c2)C(=O)O1	i
Cc1nc2ccc(Cl)cn2c1CN(C)CC1CC(=O)N(C2CCCC2)C1 (stereo not drawn)	i
Cc1cc2c3c(c1)C1C=CCC1C(C(=O)O)N3CC1CC=CC21 (stereo not drawn)	33.0%*
O=C(Cc1ccccc1)Nc1ccc(N2CCCC2)cc1	59.0%*
CCN(CCCNC(=O)c1cc2cc3ccc(OC)cc3nc2s1)c1ccccc1	31.0%*
N#CSc1ccc(NC2(c3ccccc3)C(=O)c3ccccc3C2=O)cc1	34.0%*
CCOC(=O)c1[nH]ncc1CN(C)C1CCCN(C2Cc3ccccc3C2)C1 (stereo not drawn)	i
Cc1cc(Br)c(S(=O)(=O)N2CCN(c3ccccc3)CC2)cc1C	i
CC(=O)N1c2c(cc(Br)cc2S(=O)(=O)NCCc2ccc(Cl)cc2)CC1C (stereo not drawn)	i
Fc1cccc(CN2CCC(N3CCCCCC3)CC2)c1	i
CN1CC2(CCCN(C(=O)CN3CCOc4ccccc4C3)C2)OC1=O (stereo not drawn)	i
CNC(=O)[C@@H]1C[C@H](N)CN1C(=O)c1ccccc1C(=O)c1ccc(C)cc1	i
CCc1ccc(C(=O)NC(C(=O)O)C(C)C)cc1 (stereo not drawn)	i
N.N.[Cl-].[Cl-].[Pt+4]	77.0%*
Cc1ccc(CNS(=O)(=O)c2cc(Br)cc3c2N(C(=O)C2CC2)CC3)cc1	i
O=C1C(=O)N(Cc2ccccc2)c2ccc(Br)cc21	30.0%*
SMILES	ST2 inh
O=C(NC1C2CC3CC(C2)CC1C3)c1ccc(N2CCCC2)c([N+](=O)[O-])c1 (stereo not drawn)	i
CCCOc1ccc(C2Oc3ccc(Br)cc3C=C2[N+](=O)[O-])cc1OC (stereo not drawn)	44.0%*
COc1ccc(Cl)cc1N(CC(=O)NCc1ccco1)S(C)(=O)=O	i
Cc1ccc(N2C(=O)C(N3C(=O)c4cccc([N+](=O)[O-])c4C3=O)C2c2cccs2)cc1Cl (stereo not drawn)	i
Cc1ccc(S(=O)(=O)N(CC(=O)N2CCCCC2)C2CCCCC2)cc1	i
O=C1C(=Cc2ccc(-c3ccc([N+](=O)[O-])cc3Cl)o2)C(=O)c2ccccc21	i
O=C(CN1N=NC2C(=O)N(c3ccccc3)C(=O)C21)Nc1cccc(Cl)c1 (stereo not drawn)	i
Cc1ccc(C(=O)Nc2ccc(I)cc2Cl)cc1C	i
CCOc1ccc(NC(=O)c2cc(Cl)cc(Cl)c2)c([N+](=O)[O-])c1	i
CC(C)(C)c1ccc(-c2cc(C[C@H]3CNCC[C@H]3CC(=O)NCc3cccnc3)no2)cc1	i
Cc1cc(C)cc(CN2CC(c3ccccn3)C2)c1	i
Cc1cc(Cl)ccc1OC(C)C(=O)Nc1c(Cl)cccc1Cl (stereo not drawn)	i
O=[N+]([O-])c1cc2c(cc1C=Nc1ccc3oc(-c4cccc(F)c4)nc3c1)OCO2	i
CC(=O)COc1ccc2c(C)c(Cc3ccccc3)c(=O)oc2c1C	i
Cc1ccccc1OCc1nc(C#N)c(N2CCCCC2)o1	68.0%*
O=c1[nH]c(CN2CCOCC2)nc2c1C1(CCCC1)Cc1ccccc1-2	i
COc1ccc(-c2csc(/C(C#N)=C\c3ccc(F)cc3)n2)cc1OC	i
Cc1cnc(CN(C)C(=O)C23CC4C[C@@](C)(C2)C[C@](C)(C4)C3)[nH]1	i
O=C(c1ccc(O)cc1)c1c(O)cc(O)c([C@@H]2O[C@H](CO)[C@@H](O)[C@H](O)[C@H]2O)c1O	i
COCc1cc(=O)[nH]c(SCC(=O)Nc2ccc(OC)cc2)n1	i
CN1c2ccccc2N(C)C1c1ccc2c(c1)OCO2	i
CCN(CC)c1ccc(CNc2ccc3c(c2)ncn3CC)cc1	52.0%*!
CC(=O)c1ccc(NC(=O)O[C@@H]2CO[C@H]3[C@@H]2OC[C@@H]3NS(=O)(=O)c2ccc(Cl)cc2)cc1	i
CC(C)(C)c1ccc(OCC(O)CN2CCN(Cc3ccc4c(c3)OCO4)CC2)cc1 (stereo not drawn)	i
COc1ccc(C(=O)Nc2ccc(Nc3nc(C)cc(Nc4ccc(C)cc4)n3)cc2)cc1OC	i
SMILES	ST2 inh
CN(CCc1ccccn1)c1ncccc1CNc1ncccc1C(F)(F)F	i
N=c1c2c3c(sc2ncn1Cc1ccccc1)CCCC3	i
COc1ccccc1N1CCN(Cc2cc(I)c(O)c(OC)c2)CC1	i
O=C1c2ccccc2C(=O)c2c1nc1n2CCOC1	i
Cn1cncc1-c1nnc([C@H]2CCN(Cc3ccc(CO)o3)C2)o1	i
COc1ccc(C2SCCN2S(=O)(=O)c2ccc([N+](=O)[O-])cc2)cc1OC (stereo not drawn)	i
CCC(C)N(Cc1ccsc1)C(=O)C1(COC)CC1 (stereo not drawn)	i
O=C1NC(=Nc2cccc([N+](=O)[O-])c2)SC1(CO)CO	i
Cc1cc(C=C2C(=O)N(C)C(=O)N(C)C2=O)c(C)n1-c1ccc(Cl)c(Cl)c1	i
Cc1[nH]n(-c2ccccc2)c(=O)c1C=Nc1cc([N+](=O)[O-])cc([N+](=O)[O-])c1	i
COc1cc(OC)c(NC(=O)Cc2c(C(=O)O)[nH]c3ccc(Cl)cc23)cc1Cl	i
Cc1cc(NC(=O)C(NC(=O)C2CCC(C)CC2)C(C)C)ccc1Br (stereo not drawn)	i
COc1ccc(S(=O)(=O)n2nnc3ccccc32)cc1C	i
O=C(O)c1ccc(NS(=O)(=O)c2cccc(S(=O)(=O)c3ccccc3)c2)cc1	i
N#CC1=C(N)OC2=C(C(=O)CC(c3ccccc3)C2)C1c1ccccc1Cl (stereo not drawn)	i
Cc1cccc(NC(=O)CCC2CCCCC2)n1	i
Cn1c(C(=O)NCCCc2ccccc2)cc2c(=O)n3ccccc3nc21	i
CS(=O)(=O)c1ccc(CN2C[C@H](O)C[C@H]2c2nc(-c3ccc(F)cc3)no2)cc1	i
CC(=O)c1ccc(N=Cc2c(C)[nH]n(-c3ccccc3)c2=O)cc1	i
COc1ccc(NS(=O)(=O)c2ccc(NC(=O)Nc3ccc(Cl)cc3)cc2)cc1	i
CN(C)c1ccc(/C=C2\N=C(c3ccc([N+](=O)[O-])cc3)OC2=O)cc1	i
COc1ccc(CNC(=O)C[C@@H]2CCNC[C@@H]2Cc2cc(-c3ccc(C(C)(C)C)cc3)on2)cc1	47.0%*
CCOCCCn1c(=N)c(C(=O)NC2CCCC2)cc2c(=O)n3ccccc3nc21	i
CC12CCC3c4ccc(O)c(Br)c4CCC3C1CCC2O (stereo not drawn)	i

Assay outcomes from PubChem.
